The values that follow come from PubChem BioAssay AID777 (Sanford-Burnham Center for Chemical Genomics, 2007).

Each structure is given as a SMILES string. In all, about 96,000 compounds went through this assay and about 19,000 (20%) were called active.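 How the source made its calls: active means blocking of liver enzyme CYP2C9 beyond about 50% at 5 µM (limit read from the data); inactive means the rest.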 Not all results are given here.

Cytochrome P450 2C9 (Homo sapiens), sequence (P11712 whole entry, looked up): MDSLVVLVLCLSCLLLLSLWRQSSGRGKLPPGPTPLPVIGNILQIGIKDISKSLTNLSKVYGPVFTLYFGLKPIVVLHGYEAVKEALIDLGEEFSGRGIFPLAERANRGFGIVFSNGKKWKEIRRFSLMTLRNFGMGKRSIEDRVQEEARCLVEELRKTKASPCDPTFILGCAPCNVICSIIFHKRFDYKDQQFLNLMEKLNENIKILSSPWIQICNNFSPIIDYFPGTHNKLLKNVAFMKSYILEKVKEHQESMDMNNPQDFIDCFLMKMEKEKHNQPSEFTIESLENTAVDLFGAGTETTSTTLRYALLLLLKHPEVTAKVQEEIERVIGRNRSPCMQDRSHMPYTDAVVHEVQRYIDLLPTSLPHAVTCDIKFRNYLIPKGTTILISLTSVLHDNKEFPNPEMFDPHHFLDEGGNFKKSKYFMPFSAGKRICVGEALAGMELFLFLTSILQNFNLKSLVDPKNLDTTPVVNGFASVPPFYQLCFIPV

This experiment addresses Cytochrome P450 2C9 (Homo sapiens) (UniProt P11712). Kind of experiment: blockers of cytochrome P450 2C9 activity – biochemical, luminescence, ADME assay, primary screen (AID 777). The conditions noted are these: CYP2C9 Supersomes, luciferin-H conversion, at 5 µM, hits give high values.
The inhibition is the drop in the measured response relative to a control, in per cent. On to `CC(C)OCCCNC(=O)CNC(=O)c1cccs1`, for which the inhibition is 10.8% (inactive).
Turning to `OC(c1ccccc1)c1nccn1Cc1ccccc1` (stereo not given), the inhibition was 10.1% (inactive).
Take `O=C1c2ccccc2C(=O)N1CC1c2ccccc2CCN1S(=O)(=O)c1ccccc1` (stereo not given): the inhibition is 27.5% (inactive).
Take `CCCn1c(C(O)c2ccc(OCC)cc2)nc2ccccc21` (stereo not given): the inhibition is 43% (inactive).
Take `CCCn1c(C(O)c2cc(OC)ccc2OC)nc2ccccc21` (stereo not given): the inhibition is 57.7% (active).
`COc1cc(C(O)c2nc3ccccc3n2C)cc(OC)c1OC` (stereo not given): the inhibition was 35.4% (inactive).
As to `O=C(O)CSCNC(=O)CC12CC3CC(CC(C3)C1)C2`, the inhibition was 10.4% (inactive).
As for `COc1ccc(C(=O)Nc2ncc3c(n2)-c2ccccc2CC3)cc1`, the inhibition is 5.5% (inactive).
As to `CCOC(=O)C(=CNc1cccc(C)n1)C(=O)OCC`, the inhibition was 5.3% (inactive).
Then `O=P(O)(CP(=O)(c1ccccc1)c1ccccc1)c1ccccc1`, with -3.1% (inactive).
`COc1ccc(NC(C)=O)cc1NC(=O)CN1CCN(c2ccccn2)CC1`: the inhibition is 6.5% (inactive).
In the case of `COc1ccc(OC)c(NC(=O)CN2CCN(C(=O)c3ccco3)CC2)c1`, the inhibition is 2.7% (inactive).
Next, `COc1ccc(NC(C)=O)cc1NC(=O)CN1CCN(C2c3ccccc3-c3ccccc32)CC1`: 79% (active); `Cc1ccc(CC2CC(=O)N(c3ccc4c(c3)OCCO4)C2=O)cc1` (stereo not given): 19.5% (inactive).
`Cc1ccc(N2C(=O)CC(NCc3ccc4c(c3)OCO4)C2=O)cc1Cl` (stereo not given): the inhibition is 76.5% (active).
With `O=CN1CCN(C2CC(=O)N(c3ccc4c(c3)OCO4)C2=O)CC1` (stereo not given), the inhibition was -50.5% (inactive).
For the compound `CCc1ccc2nc3sc(C(=O)Nc4nnc(CC)s4)c(N)c3cc2c1`, the inhibition is 31.5% (inactive).
As for `Cc1cccc(N2CCN(C(=O)c3cnn4c(C(F)F)cc(-c5ccccc5)nc34)CC2)c1C`, the inhibition was 93.5% (active).
Turning to `O=C(NCCCN1CCOCC1)c1cnn2c(-c3ccccc3)cc(-c3ccccc3)nc12`, the inhibition was 7.3% (inactive).
`O=C(O)c1cnn2c(C(F)(F)F)cc(-c3ccccc3)nc12`: the inhibition was 18.5% (inactive).
Then `CC1CC(C)CN(C(=O)CSc2nnc(CSc3ncccn3)n2C)C1` (stereo not given), with -5.7% (inactive); and `CCOc1cc(-c2nc3cc(C)ccn3c2NCC2CCCO2)ccc1O` (stereo not given), with 8.6% (inactive); and `O=C1c2ccccc2NC(c2ccc(-c3cccc(Cl)c3)o2)N1O` (stereo not given), with 52.4% (active).
For the compound `COc1ccc(-n2ncc3c(N4CCCc5ccccc54)ncnc32)cc1`, the inhibition is 1.2% (inactive).
As to `O=c1[nH]nc(CSCc2ccccc2Cl)[nH]1`, the inhibition was -20.8% (inactive).
As to `CS(=O)(=O)N(CC(=O)N1CCN(c2ccc(F)cc2)CC1)C1CCCCC1`, the inhibition was 21.6% (inactive).
For the compound `Cc1cc(Nc2ccccc2)nc(N)n1`, the inhibition is -6.6% (inactive).
Regarding `CCOc1ccc(Cn2c(SCCCCC#N)nc3c2c(=O)n(C)c(=O)n3C)cc1OCC`, the inhibition is 31.1% (inactive).
In the case of `Cc1cc([N+](=O)[O-])c(-c2ccc(/C=N/n3cnnc3)o2)cc1Cl`, the inhibition is 77% (active).
On to `Cc1cc2ncn(CCCCOc3ccccc3)c2cc1C`, for which the inhibition was 27.5% (inactive).
On to `CSc1nc2ccc(S(=O)(=O)N3CCc4ccccc43)cc2s1`, for which the inhibition is 15.3% (inactive).
Take `COc1ccc(N(C(=O)c2cccnc2)S(=O)(=O)c2ccc3c(c2)n(C)c(=O)n3C)cc1`: the inhibition was 86.2% (active).
Regarding `CCOC(=O)c1cccc(NC(=O)CCn2nnc3ccccc32)c1`, the inhibition is 53.3% (active).
Consider `Cc1nc2ccc(NC(=O)C(F)(F)F)cc2o1`, for which the inhibition is 4.8% (inactive).
For `Nc1ccccc1SCc1cc([N+](=O)[O-])cc2c1OCOC2`, the inhibition is 53.9% (active).
